Screening results as filed in PubChem BioAssay.
PAX8 inh HTS: inhibitors of PAX8 transcriptional activity in RMG-I cells; RMG-I TPO-luciferase reporter, SteadyGlo, 24 h; hit rate 1.2% among 360,000; inhibition, % at 12.6 µM;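 active means mean replicate inhibition at least 60% with every replicate also reaching 60%; inconclusive means only one of the two criteria is met; inactive means mean below 60% and not all replicates reaching 60%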;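 further: luciferase light reporting Pax8 driven TPO promoter activity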
CF NFkB block: cystic fibrosis NF-kB activation inhibition. KKLEB NF-kB-GFP reporter, PAF-induced, GFP fluorescence overnight. inhibition, % at 5 µM. hit rate 0.86% among 360,000. AID 588850;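 active means at least 50% inhibition at 5 µM, scaled per plate between neutral and stimulator controls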;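 further: PAF is a Pseudomonas aeruginosa culture filtrate used as stimulus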
EWS-Fli block: blocks EWS/Fli oncoprotein-driven transcription; A673 NR0B1-luciferase reporter, viability-normalised; hit rate 0.67% among 350,000; AID 651661; inhibition, % at 12.6 µM;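 active means mean inhibition of at least 50% after viability correction, with every replicate also passing that limit; inconclusive means mean reaches 50% but only one of two replicates passes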;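 further: firefly luciferase signal divided by Alamar Blue viability fluorescence both relative to DMSO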
LGR2 inh: inhibitors of bursicon-induced Drosophila LGR2 receptor cAMP signaling; HEK293 LGR2, CRE-luciferase, bursicon-stimulated, 4 h; inhibition, % at 9.99 µM; hit rate 0.35% among 380,000; AID 720647;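 active means drop in luminescence signal, shown as inhibition above about 50% in the replicate tests, limit read from the data, passing the limit was not always enough; inconclusive means probably only some replicates passing the limit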;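 further: agonist challenge used bursicon conditioned medium at about half maximal strength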
KKLEB cytotox: CF airway cell cytotoxicity counter-screen; AID 602141; activity change (cytotoxicity), % at 5 µM; hit rate 0.36% among 360,000; KKLEB CF airway cells viability, ATPlite luminescence, overnight; active compounds read low; cells stimulated with P. aeruginosa culture filtrate;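 active means corrected activity change at or below -50% at 5 µM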
Shn3 inh set2: inhibitors of Schnurri-3 3'UTR reporter in osteoblasts | Clone20 osteoblast Shn3 3'UTR firefly luciferase, 24 h | inhibition, % at 12.5 µM | hit rate 0.52% among 360,000;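 active means mean inhibition of at least 75% with every replicate also reaching 75%; inconclusive means mean inhibition at least 75% but some replicate below; inactive means mean inhibition below 75%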
Numbers stand for hits; 0 = inactive; ? = inconclusive; - = no result given. Hits are enriched below; roughly 2% of the tested compounds scored in any of these assays.

SMILES	PAX8 inh HTS	CF NFkB block	EWS-Fli block	LGR2 inh	KKLEB cytotox	Shn3 inh set2
O=C(C[C@H]1CC[C@@H]2[C@H](COC[C@H](O)CN2S(=O)(=O)c2ccccc2)O1)Nc1ccc(-c2ccccc2)cc1	63	-	0	0	-	-
C[C@H]1CN([C@@H](C)CO)C(=O)Cc2cc(N(C)C)ccc2O[C@H]1CN(C)Cc1ccc(C(=O)Nc2ccccc2N)cc1	-	-	-	0	-	-
CCCCCCCN1C2=NCCCN2c2ccccc21	0	0	0	0	0	86.6
O=C(C[C@H]1CC[C@@H]2[C@H](COC[C@H](O)CN2Cc2nccs2)O1)NCc1ccc(-c2ccccc2)cc1	0	-	0	0	-	-
Cn1cc(CN2CCN(c3ccc(Cl)cn3)CC2)c(-c2ccccc2F)n1	0	0	0	0	0	0
CC(C)CC#Cc1ccc2c(c1)O[C@@H](CN(C)C(=O)c1cccnc1)[C@@H](C)CN([C@@H](C)CO)S2(=O)=O	-	-	0	0	-	-
CC(NC(=O)C12CC3CC(CC(C3)C1)C2)C(=O)N/N=C/C1=C(N2CCOCC2)C(=C\c2cccc([N+](=O)[O-])c2)/CC1 (centres undefined)	0	0	-	0	0	0
COC(=O)C1CCCCN1C(=O)c1cc(COc2cccc3cnccc23)on1 (centres undefined)	0	0	0	0	0	0
C[C@H]1CN([C@@H](C)CO)C(=O)c2cc(NC(=O)Nc3cccc4ccccc34)ccc2O[C@H]1CN(C)Cc1ccc2c(c1)OCO2	0	-	0	0	-	-
C[C@H](CO)N1C[C@H](C)[C@@H](CN(C)CC2CC2)Oc2ccc(NC(=O)Nc3cccc4ccccc34)cc2CC1=O	-	-	0	0	-	-
CCCC(=O)Nc1ccc2c(c1)C(=O)N(C)C[C@H](OC)[C@@H](C)CN(Cc1ccccn1)[C@@H](C)CO2	0	-	0	0	-	-
COc1ccc(CN(C)C[C@H]2OCCCC[C@@H](C)Oc3ccc(NC(=O)Nc4cccc5ccccc45)cc3C(=O)N([C@@H](C)CO)C[C@@H]2C)cc1	0	-	79.6	0	-	-
COc1ccc2c(c1)c1nc3ccccc3nc1n2CC(=O)OC(C)C	-	0	-	-	-56	0
Cc1cccc(CS(=O)(=O)c2ncc(Cl)c(C(=O)NCc3ccc4c(c3)OCO4)n2)c1	0	89	-	0	0	94
O=[N+]([O-])c1ccc(/C=C/c2ccc3ccccc3n2)cc1	0	0	59	54	0	0
Nc1ccc(-c2cnc(N)c(C(=O)c3cccnc3)n2)cn1	-	81	-	-	0	0
COc1cc(-c2noc(C)c2C#Cc2ccsc2)cc(OC)c1OC	0	0	59	0	0	0
Cc1c(CCOC(=O)CC23CC4CC(CC(C4)C2)C3)sc[n+]1CC(=O)c1ccc(Br)cc1	-	0	-	-	0	94
C[C@@H]1CN([C@H](C)CO)C(=O)c2cc(NS(=O)(=O)c3cn(C)cn3)ccc2O[C@@H](C)CCCCO[C@@H]1CN(C)S(C)(=O)=O	-	-	0	0	-	-
CCn1c2ccccc2c2cc(N=C3SC(CC(=O)Nc4ccccc4)C(=O)N3C)ccc21 (centres undefined)	0	56.4	-	-	-52.0	0
COc1ccc(CN(C)C[C@@H]2OCCCC[C@H](C)Oc3ccc(NS(=O)(=O)c4ccc(OC)cc4)cc3C(=O)N([C@@H](C)CO)C[C@@H]2C)cc1	0	-	69	0	-	-
COc1ccc(C2c3ccc4ccccc4c3Oc3ncn(CCCN(C)C)c(=N)c32)cc1 (centres undefined)	0	0	63	0	0	0
O=C(c1ccccc1F)N1CCCC(c2ccccc2)C1 (centres undefined)	66.7	0	0	-	0	0
C[C@@H]1CCCCO[C@H](CN(C)C(=O)Nc2ccc(C(F)(F)F)cc2)[C@@H](C)CN([C@H](C)CO)C(=O)c2cc(NS(=O)(=O)c3ccccc3)ccc2O1	0	-	0	0	-	-
Cc1ccc2c(c1)[C@H]1[C@H](CO2)[C@H](c2ccccc2)[C@]2(C)C(=O)Nc3ccc(F)cc3C(=O)N12	0	0	56.3	-	0	0
SMILES	PAX8 inh HTS	CF NFkB block	EWS-Fli block	LGR2 inh	KKLEB cytotox	Shn3 inh set2
COCC(=O)N(C)C[C@@H]1Oc2ncc(C3=CCCC3)cc2C(=O)N([C@H](C)CO)C[C@H]1C	0	-	0	0	-	-
CC(=O)N[C@H]1CC[C@H](CCNC(=O)Nc2ccc(C(F)(F)F)cc2)O[C@@H]1CO	0	-	0	0	-	-
COc1cccc(-c2ccc3c(c2)[C@@H]2[C@@H](CCN2S(=O)(=O)c2ccc(F)cc2)[C@H](CO)N3C)c1	?	-	0	0	-	-
Cc1cc(O)c(C(=O)/C=C/c2cccc([N+](=O)[O-])c2)c(=O)o1	0	0	0	-	0	-
CCN(CC)CCNC(=O)c1ccc2c(c1NCCO)C(=O)c1ccccc1C2=O	69	77	0	-	-52	0
CCN(CC(=O)Nc1c(F)cccc1F)C(=O)c1cc([N+](=O)[O-])ccc1N1CCCCC1	80	0	0	0	0	0
C[C@H]1CN([C@@H](C)CO)S(=O)(=O)c2ccc(C3=CCCCC3)cc2O[C@@H]1CN(C)Cc1ccccn1	0	-	65	0	-	-
CN(CC(=O)NCc1ccc2c(c1)OCO2)S(=O)(=O)c1ccc(Br)s1	-	0	-	0	0	94
C[C@H]1CCCCO[C@H](CN(C)C(=O)Nc2ccc(C(F)(F)F)cc2)[C@@H](C)CN([C@@H](C)CO)C(=O)c2cc(NS(=O)(=O)c3ccc(Cl)cc3)ccc2O1	90.7	-	0	0	-	-
COc1cccc(C#Cc2cnc3c(c2)C(=O)N([C@H](C)CO)C[C@@H](C)[C@H](CN(C)C(=O)C2CC2)O3)c1	-	-	0	0	-	-
Cc1ccc(-c2ccc3c(c2)O[C@H](CN(C)C(=O)CN(C)C)[C@@H](C)CN([C@@H](C)CO)S3(=O)=O)cc1	-	-	0	0	-	-
Cc1ccc(S(=O)(=O)NCC[C@H]2CC[C@@H](NC(=O)Nc3cccc(F)c3)[C@@H](CO)O2)cc1	0	-	0	0	-	-
C[C@@H]1CCCCO[C@@H](CN(C)C(=O)Nc2cccc3ccccc23)[C@H](C)CN([C@@H](C)CO)C(=O)c2cc(NS(=O)(=O)c3ccc(Cl)cc3)ccc2O1	0	-	0	0	-	-
CC=Cc1ccc2n(c1=O)C[C@@H]1[C@@H](CO)[C@H](C(=O)NCCc3cn(C)cn3)N(C(=O)C3CCCC3)[C@H]21 (mixture of isomers)	0	-	0	0	-	-
C[C@H]1CN([C@@H](C)CO)C(=O)c2cc(NS(=O)(=O)c3cccs3)ccc2O[C@H]1CN(C)Cc1ccc(C(=O)O)cc1	-	-	0	0	-	-
NCc1ccc(S(N)(=O)=O)cc1	0	0	0	0	-51	0
CCC(=O)N1[C@@H](CO)[C@@H](c2ccccc2)C12CN(Cc1cccnc1)C2	-	-	0	0	-	-
COc1ccc2oc(-c3ccc(NC(=O)c4ccc(N5CCOCC5)c([N+](=O)[O-])c4)cc3)nc2c1	-	54	-	0	-60	0
COc1ccc(/C=N/NC(=S)Nc2ccccc2)cc1	0	0	0	0	0	0
COc1ccc(S(=O)(=O)N(C)C[C@H]2OCCCC[C@H](C)Oc3ccc(NC(=O)c4ccncc4)cc3C(=O)N([C@H](C)CO)C[C@@H]2C)cc1	0	-	0	0	-	-
Nc1nc2cc3c(cc2cc1C(=O)NCCc1c[nH]c2ccccc12)OCO3	0	-	59.1	0	-	-
Cc1cccc(C(=O)Oc2ccc(/C=N/NC(=O)c3ccc(O)cc3)cc2)c1	0	0	-	0	0	0
COc1ccc(-c2ccc3c(c2)[C@@H]2[C@@H](CCN2S(=O)(=O)c2ccc(F)cc2)[C@@H](CO)N3C)cc1	0	-	0	0	-	-
COc1ccc(CN(C)C[C@H]2OCCCC[C@H](C)Oc3ccc(NS(=O)(=O)c4ccc(OC)cc4)cc3C(=O)N([C@H](C)CO)C[C@@H]2C)cc1	0	-	78	0	-	-
COc1ccc(S(=O)(=O)N(C)C[C@H]2OCCCC[C@@H](C)Oc3ccc(NC(=O)Nc4ccccc4)cc3C(=O)N([C@@H](C)CO)C[C@H]2C)cc1	0	-	0	0	-	-
